From PubChem BioAssay AID1076 (NMMLSC, 2008)
Activity calls are given as the source filed them.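 How the source made its calls: active means cell event count below 40, meaning activity score above 60 where score is 100 minus count; inactive means the rest.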

Test: LNCaP cell loss by flow event count, confirmation, cytotoxicity control for prostate differentiation activator project, single point (AID 1076);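 further: counts scatter-gated live cells after medium removal discards detached dead cells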
Details: flow cytometry event count, 4 d, stronger effect = lower value

SMILES	cell event count (at 100 µM)	cell event count (event count, at 10 µM)
O=C(O)C1CCCCC1C(=O)Nc1cnn(Cc2ccccc2)c1 (centres undefined)	42 (inactive)	66.5
CC(C)CCNC(=O)C1CCN(c2nc3ccccc3o2)CC1	73 (inactive)	110
CCN1CCN(CCNC(=O)C2CCN(Cc3nc(-c4ccc(Cl)cc4)oc3C)CC2)CC1	38 (inactive)	378
CCOC(=O)c1c(C)[nH]c(C(=O)COC(=O)C2CC2C)c1C (centres undefined)	37 (inactive)	976
O=C(NCCCN1CCN(c2ccccc2F)CC1)C1CCC(=O)N1C1CCCCC1 (centres undefined)	388 (inactive)	282
COC(=O)c1ccccc1S(=O)(=O)N(Cc1cc2cc3c(cc2[nH]c1=O)OCO3)C1CCCCC1	8 (inactive)	103
COc1ccccc1NC(=O)c1nc[nH]c1C(=O)Nc1ccccc1OC	103 (inactive)	257
Cc1ccc(C)c(N2CCN(CCCNC(=O)Cn3cc4c(n3)CCCCC4)CC2)c1	3 (active)	53.5
CCc1ccc(-c2nc(CN3CCC(C(=O)NCCc4ccc(OC)c(OC)c4)CC3)c(C)o2)cc1	17 (inactive)	204
CCn1c(=O)cc(SCC(=O)N2CCN(C3CCCCC3)CC2)c2ccccc21	6 (inactive)	402
CCOc1cccc2cc(-c3cn4cc(C)ccc4n3)c(=O)oc12	267 (inactive)	300
Cc1nc(NCCNC(=O)c2ccco2)c2c(C)c(C)sc2n1	83 (inactive)	170
CN(CC(=O)Nc1ccc2c(c1)OCCO2)S(=O)(=O)c1cccc2cccnc12	95 (inactive)	156
O=C(CCNC(=O)Cn1ccc2ccccc2c1=O)NCCCN1CCN(c2ccc(F)cc2)CC1	156 (inactive)	91.5
CCc1ccc(NC(=O)NCCN2CCc3ccccc3C2)cc1	6 (inactive)	112
Cc1ccccc1-c1nc(CN2CCC(C(=O)NCCC3=CCCCC3)CC2)c(C)o1	11 (inactive)	93.5
Cc1oc(-c2cccc(Cl)c2)nc1CN1CCC(C(=O)NCc2ccco2)CC1	100 (inactive)	189
COc1ccccc1N1CCN(c2nc3ccccc3nc2C(C#N)C(=O)OC(C)C)CC1 (centres undefined)	110 (inactive)	252
Cc1oc(-c2cccc(Cl)c2)nc1CN1CCCC(C(=O)NCc2ccco2)C1 (centres undefined)	10 (inactive)	146
O=C(c1ccc(COCC(F)(F)F)o1)N1CCCCCC1	118 (inactive)	104
COc1cc(C(=O)NCc2nnc(SCC(=O)NCc3ccccc3)o2)cc(OC)c1OC	104 (inactive)	134

SMILES	cell event count (at 100 µM)	cell event count (event count, at 10 µM)
O=C(COc1ccc(S(=O)(=O)N2CCCC2)cc1Cl)NC1CC1	355 (inactive)	328
Cc1oc(-c2ccc(Cl)cc2)nc1CN1CCCC(C(=O)NCc2ccco2)C1 (centres undefined)	27 (inactive)	248
COc1ccc(CCNC(=O)C2CCN(Cc3nc(-c4ccccc4F)oc3C)CC2)cc1OC	524 (inactive)	478
CCn1c(C(=O)NCCCN2CCc3ccccc3C2)cc2sccc21	16 (inactive)	380
COc1ccc2nc(NC(=O)C(NS(=O)(=O)c3cccs3)C(C)C)sc2c1 (centres undefined)	67 (inactive)	253
COc1ccc(CCNC(=O)C2CCN(Cc3nc(-c4cccc(Cl)c4)oc3C)CC2)cc1OC	85 (inactive)	338
Cc1ccc(C)c(N2CCN(CCCNC(=O)Cn3cc4c(n3)CCC(C)C4)CC2)c1 (centres undefined)	5 (inactive)	276
CCOC(=O)CSc1nnc(CNC(=O)c2ccccc2OC)n1-c1ccc(OC)cc1	256 (inactive)	156
CCOC(=O)N1CCC(NC(=O)c2cc3c(-c4ccc(Cl)cc4)nn(C)c3s2)CC1	342 (inactive)	118
CCOC(=O)c1c(-c2ccc(C)o2)csc1NC(=O)CN1CCN(CC)CC1	27 (inactive)	170
Cc1ccc(NC(=O)N2CCCN(Cc3ccc(F)cc3)C2)cc1C	13 (inactive)	142
OCc1nc2ccccc2n1CCCOc1ccccc1	178 (inactive)	156
O=C(NCCCN1CCN(c2ccccc2F)CC1)C1CCC(=O)N1C1CCCC1 (centres undefined)	60 (inactive)	62
CCOC(=O)C1CCN(c2nc3ccccc3nc2C(C#N)C(=O)OCCOC)CC1 (centres undefined)	17 (inactive)	108
Cc1oc(-c2ccc(Cl)cc2)nc1CN1CCC(C(=O)N2CCc3ccccc3C2)CC1	18 (inactive)	320
O=C(CSc1nc2sc3c(c2c(=O)n1-c1ccccc1)CCCC3)NCc1ccco1	25 (inactive)	104
CC1(C)CC(=O)c2cc(OCC(=O)NCCCN3CCN(c4ccccc4F)CC3)ccc2O1	11 (inactive)	141
COC(=O)c1ccc2c(=O)n(Cc3ccco3)c(SCC(=O)Nc3ccc(C)c(Cl)c3)nc2c1	138 (inactive)	146
O=C(Nc1c(C(=O)N2CCOCC2)cnn1-c1ccccc1)c1ccco1	201 (inactive)	124
O=C(CSc1nc2c(c(=O)n1-c1ccc(F)cc1)SCC2)NCC1CCCO1 (centres undefined)	207 (inactive)	132
O=C(NCCCN1CCOCC1)c1cc2c(s1)CSC2	191 (inactive)	52.5

SMILES	cell event count (at 100 µM)	cell event count (event count, at 10 µM)
CCSc1nnc(Cn2c(=O)sc3ccccc32)n1-c1ccccc1C	249 (inactive)	171
COc1ccc2cc3c(N)nn(C(=O)Cc4ccccc4OC)c3nc2c1	20 (inactive)	287
c1ccc(CSc2nnc(-c3cccs3)n2Cc2ccco2)cc1	55 (inactive)	122
CCc1ccc(-c2nc(CN3CCC(C(=O)N4CCN(c5ccccn5)CC4)CC3)c(C)o2)cc1	10 (inactive)	212
CCCc1cc(-c2n[nH]c(C)c2-c2ccc(C(=O)OCC)o2)c(O)cc1O	7 (active)	71
Cc1ccccc1-c1nc(CN2CCC(C(=O)O)CC2)c(C)o1	217 (inactive)	207
COc1cccc(Oc2cnc(N)nc2-c2ccc(OC)cc2O)c1	9 (inactive)	180
CCOC(=O)c1ccc(-c2n[nH]c(=O)c3ccccc23)cc1	345 (inactive)	236
CCOc1ccc(OCC)c(NC(=O)C2CCCN(S(=O)(=O)c3c(C)noc3C)C2)c1 (centres undefined)	187 (inactive)	260
CCS(=O)(=O)N1CCC(C(=O)NCCCN2CCN(c3ccccc3F)CC2)CC1	135 (inactive)	70.5
O=c1cc(N2CCc3ccccc3C2)[nH]c(=O)n1C1CCCCC1	143 (inactive)	76.5
N=c1c(C(=O)NC2CCCC2)cc2c(=O)n3ccccc3nc2n1C1CCCC1	12 (active)	55
Cc1cccc(N2CCN(C(=O)CCNC(=O)Cn3ccc4ccccc4c3=O)CC2)c1C	8 (inactive)	246
Cc1cc(N2CCC(N(C)C3CCCC3)CC2)nc2cc(O)ccc12	26 (inactive)	196
Cc1ccc2[nH]c(=O)c3cc(C(=O)N(C)Cc4ccco4)sc3c2c1	72 (inactive)	456
Cc1nc2nc(C)c(CCC(=O)NCCCN3CCN(c4cccc(Cl)c4)CC3)c(C)n2n1	43 (inactive)	61
COc1ccc(CN2C(=O)C(O)(CC(=O)c3c(C)n[nH]c3C)c3ccccc32)cc1OC (centres undefined)	284 (inactive)	248
Cc1oc(-c2ccc(Cl)cc2)nc1CN1CCCC(C(=O)NCCCN2CCOCC2)C1 (centres undefined)	42 (inactive)	182
CCN1C(=O)OC2(CCCCC2)C1(C)O (centres undefined)	230 (inactive)	174
Cc1cc(=O)c2ccccc2[nH]1	143 (inactive)	91
